Screening results as filed in PubChem.
Compounds with a hit are over-represented: about 3.3% of the library has one in this group of screens.
UBC9 SUMO inh: SUMOylation inhibition; P63279; HTRF SUMOylation assay, SAE1/SAE2 + UBC9, in vitro; inhibition, % at 35 µM; 290,000 tested, 0.36% active; AID 2006; in the data active means inhibition above about 50%, passing the limit was not always enough; inconclusive means no clear call, values can overlap the other calls
Target sequence (P63279 whole entry, looked up): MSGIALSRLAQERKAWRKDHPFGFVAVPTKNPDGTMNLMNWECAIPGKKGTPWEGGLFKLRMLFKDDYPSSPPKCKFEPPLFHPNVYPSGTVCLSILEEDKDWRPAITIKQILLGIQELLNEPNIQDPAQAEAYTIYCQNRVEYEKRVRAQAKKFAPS
sPLA2-III inh: Blocks human group III sPLA2 activity. Q9NZ20. 370,000 tested, 0.56% active. AID 743126. QFRET BODIPY PC-A2 liposome hydrolysis, fluorescence. inhibition, % at 12.2 µM;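 active means inhibition above mean plus 3 SD of compounds lying within the high and low control bounds, cut at about 19% in these data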;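 further: 0% = median of test compound wells and 100% = no enzyme DMSO wells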
GRIN3A LBD mod: modulates the human NR3A ligand-binding domain; Tm shift relative to glycine control, % at 25 µM; NR3A LBD differential scanning fluorimetry, Tm shift; 0% = protein alone, 100% = glycine-bound protein; 340,000 tested, 2.5% active;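 active means melting temperature shift of at least 10% of the positive control shift, at one fixed dose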
UBC13 inh: inhibitors of human UBC13 polyubiquitin chain formation; P61088; TR-FRET; 330,000 tested, 0.47% active; inhibition, % at 20 µM; AID 485273; in the data active means inhibition above about 45%, passing the limit was not always enough; inconclusive means no clear call, values can overlap the other calls
Target sequence (P61088 whole entry, looked up): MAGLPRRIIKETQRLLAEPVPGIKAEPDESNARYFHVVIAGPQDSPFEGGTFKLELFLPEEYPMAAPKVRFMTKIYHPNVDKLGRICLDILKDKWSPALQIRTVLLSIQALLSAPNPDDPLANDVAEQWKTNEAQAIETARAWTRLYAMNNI
An asterisk follows results filed as active; ? = inconclusive; nt = no result shown.

SMILES | UBC9 SUMO inh | sPLA2-III inh | GRIN3A LBD mod | UBC13 inh
O=C(CSc1nnc(SCc2cccc3ccccc23)s1)Nc1ccc(S(=O)(=O)Nc2nccs2)cc1 | nt | -10 | nt | nt
O=C1c2cccn2CC2Cc3ccccc3N12 (configuration not stated) | nt | -1 | nt | nt
NC(=O)c1ncc(C(F)(F)F)cc1Oc1cccc(C(F)(F)F)c1 | 13 | 6 | 11* | -1
CCOC(=O)N1CCN(CC(=O)c2ccc3c(c2)CCN3C(C)=O)CC1 | 14 | 4 | 2 | -6
COc1cc(/C=N/c2oc(-c3ccccc3)cc2C#N)ccc1O | 20 | 7 | 33* | -84
COc1cccc(/C=C2\SC(=S)N(CCC(=O)NCCc3ccc(O)cc3)C2=O)c1 | 30 | -45 | 16* | -15
CCCCCn1c(N)c(C#N)c2nc3ccccc3nc21 | 88* | 10 | -36 | 15
Cc1ccc(SCCC(=O)Nc2ccccc2Br)cc1 | 6 | -3 | 1 | -4
O=C(OCc1ccc(Cl)cc1Cl)c1cccnc1Cl | -5 | -3 | 12* | 22
NC(=S)n1[nH]c(-c2ccc([N+](=O)[O-])cc2)c(N=Nc2ccc(O)cc2)c1=O | 8 | -4 | 27* | -52
COc1cc(OC)cc(-c2c(-c3ccc(F)cc3)c3cc(-c4ccc(OC)nc4)ccc3n2C)c1 | nt | 3 | -1 | 29
Cc1cc(NS(=O)(=O)c2ccc(NC(=O)/C=C/c3cccc(Cl)c3)cc2)no1 | 29 | -7 | 16* | -20
N#CCC[C@H]1CC[C@]2(CCCN(C(=O)c3ccco3)C2)O1 | nt | 2 | nt | nt
CCN(C[C@H]1N[C@@](CC)(C(=O)OC)[C@H]2C(=O)N(C)C(=O)[C@@H]12)S(=O)(=O)c1ccc(C(C)(C)C)cc1 | nt | 3 | 18* | 1
CCn1ccnc1CN(C)Cc1cn(-c2cccc(C)c2)nc1-c1cccc(F)c1 | 22 | -10 | 1 | 7
CN(Cc1ccccc1)C(=O)OCc1cn(Cc2cccc(Cl)c2)nn1 | nt | 0 | nt | nt
N#C/C(=C/c1ccc(N2CCCCC2)o1)C(=O)Nc1ccc(Cl)cc1 | 20 | -23 | 12* | -304
CC(=O)C1=C(O)C(=O)N(CCC(=O)O)C1c1ccccc1[N+](=O)[O-] (configuration not stated) | 14 | -4 | 0 | -10
O=C1C=C(N2CCN(C(=O)c3ccccc3)CC2)C2(CCCCC2)O1 | -6 | 1 | 11* | -4
CCOC(=O)c1sc(-c2ccccc2)cc1NC(=O)Nc1ccccc1 | -34 | 4 | 16* | nt
CCCC(=O)Nc1ccc2nc(SCC(=O)Nc3ccc(N4CCOCC4)c(Cl)c3)sc2c1 | -27 | -1 | 2 | 3
O=C1/C(=C\c2ccc(O)cc2)SC(=S)N1c1cccnc1 | 27 | -13 | 29* | -70
O=C(CN1CCC(NC(=O)Nc2ccc(Cl)cc2)CC1)Nc1ccc2c(c1)OCCO2 | nt | -3 | nt | nt
Cc1ccc(C(=O)CSc2nc3ccccc3o2)cc1 | -12 | -36 | 17* | 8
CCCCOc1ccc(C(=O)n2ccc3ccc(-c4ccc5ccn(Cc6cccc(C(=O)OC)c6)c5c4)cc32)cc1 | nt | 2 | nt | nt
SMILES | UBC9 SUMO inh | sPLA2-III inh | GRIN3A LBD mod | UBC13 inh
COC(=O)[C@]12C[C@H](CC(=O)NCC34CC5CC(CC(C5)C3)C4)C(=O)N(Cc3ccco3)C1=C[C@H](C(C)C)O[C@@H]2C1CC1 | nt | -2 | nt | nt
Cc1ccc(-c2c(NC(=O)C3CC3)nc3ncccn23)cc1 | nt | 9 | nt | nt
O=[N+]([O-])c1ccccc1NCc1c(O)ccc2ccccc12 | -3 | -45 | 13* | -6
N#CCc1ccc(NC(=O)Nc2cccc3ccccc23)cc1 | 9 | nt | 21* | -5
CCc1ccc(CCNC(=O)OC2CCC23CCC(c2ccccc2)CC3)cc1 (configuration not stated) | nt | -6 | nt | nt
O=C(O)CN1C(=O)/C(=C\c2cc(Br)ccc2OCc2ccc([N+](=O)[O-])cc2)SC1=S | 51* | -9 | 1 | -7
Cc1cc(NS(=O)(=O)c2ccc(NC(=O)Nc3cccc(C(F)(F)F)c3)cc2)no1 | 24 | -40 | 22* | -10
CC(=O)c1ccc(NC(=O)C(C)OC(=O)c2ccc(NS(=O)(=O)c3ccc(F)c(F)c3)cc2)cc1 (configuration not stated) | -6 | -65 | 11* | -1
CCCn1nnc(NC(=O)c2ccc(OC)cc2)n1 | 3 | 2 | 0 | 6
CCOC(Cn1c(SCc2cc(C(C)=O)ccc2OC)nc2ccccc2c1=O)OCC | 3 | 4 | 13* | 1
N#Cc1c(-c2ccccc2)c(-c2ccccc2)nn(CC(=O)NNC(=O)Nc2ccccc2)c1=O | 11 | -51 | -1 | -7
COc1nc(OC)nc(N2CCC(C(=O)N(C)Cc3ccccc3F)CC2)n1 | nt | -1 | nt | nt
Cc1ccc(NC(=O)c2nc[nH]c2C(=O)NCCN(CCNC(=O)c2[nH]cnc2C(=O)Nc2ccc(C)cc2)CCNC(=O)c2[nH]cnc2C(=O)Nc2ccc(C)cc2)cc1 | nt | 6 | 16* | -5
CCOC(=O)C1=C(CC)Nc2ccccc2N=C1NC(=O)Nc1ccc(Cl)c(Cl)c1 | -14 | -17 | 28* | -6
CNC(=S)N(Cc1ccc(OC)cc1)C1CC(=O)N(c2ccc(Cl)cc2)C1=O (configuration not stated) | -3 | -43 | 32* | 7
O=C(CCC(NC(=O)OCc1ccccc1)C(=O)OCc1ccccc1)NCC(=O)OCc1ccccc1 (configuration not stated) | -13 | -41 | 12* | 1
CCOC(=O)c1cccc(NC(=O)CN(C)S(=O)(=O)c2cc3ccccc3s2)c1 | nt | -34 | nt | nt
Cc1cc(C)c2sc(N(CCCN(C)C)C(=O)c3ccc(Br)s3)nc2c1 | 9 | -13 | 0 | 28
CC[C@@H](C(=O)n1nc(C)cc1C)[C@H](NS(=O)(=O)c1ccc(C)cc1)c1ccccc1 | -16 | -10 | 13* | 2
CCOc1ccc(-c2c(C(=O)N/N=C/c3ccc(OC(C)C)cc3)nnn2-c2nonc2N)cc1 | -16 | -19 | 11* | -12
CN(Cc1c(C(=O)N/N=C/c2c(F)cccc2Cl)nnn1-c1nonc1N)c1ccccc1 | 11 | -19 | 14* | -18
CCc1ccc(CCC(=O)Nc2ccc(OC)cc2)o1 | 15 | -16 | 32* | 5
C#CCOCCOCCOCCNc1nc(N2CCOCC2)nc(N2CCN(C(=O)[C@H](Cc3ccc(O)cc3)n3cc([C@@H](N)C(C)CC)nn3)CC2)n1 (some centres not stated) | 7 | -4 | 0 | 12
CCSc1ccc(C(=O)NCC(=O)O)cc1 | 9 | 5 | 0 | -6
S=C(NCCc1ccccc1)N/N=C/c1ccc(Cl)cc1 | 5 | -3 | 6 | -5
C#CCNC(=O)C[C@@H]1C(=O)N2CCCC3=C2[C@@]1(C(=O)OCC)CCC3 | nt | 7 | nt | nt
N#Cc1ccc(NC(=O)Nc2ccc(Oc3ccc(NC(=O)Nc4ccc(C#N)cc4)cc3)cc2)cc1 | 10 | 2 | 32* | -8
O=C(Nc1nnc(CSCc2ccc(Cl)cc2)s1)c1cccc([N+](=O)[O-])c1 | 0 | 1 | 19* | 1
CSc1ccccc1C(=O)Nc1ccc2c(c1)CCC2 | 3 | -3 | 10* | 1
CC(C)CC(=O)N1CCc2cc(S(=O)(=O)N(C)Cc3ccco3)ccc21 | nt | 1 | nt | nt
